# Results taken from a collection of fitness landscapes (doi:10.1126/science.1257360).
# In all, about 140,000 sequences were measured (“enrichment ratio after two sorts for PhoP signalling”: median about 0, highest 2% from about 11 on). The sample as a whole holds a higher share of the highest values than the screen did.
# B1: PhoQ; a variant is named by its letters at X, in order, P23837 (parent)
# chain: MKKLLRLFFPLSLRVRFLLATAAVVLVLSLAYGMVALIGYSVSFDKTTFRLLRGESNLFYTLAKWENNKLHVELPENIDKQSPTMTLIYDENGQLLWAQRDVPWLMKMIQPDWLKSNGFHEIEADVNDTSLLLSGDHSIQQQLQEVREDDDDAEMTHSVAVNVYPATSRMPKLTIVVVDTIPVELKSSYMVWSWFIYVLSANLLLVIPLLWVAAWWSLRPIEALAKEVRELEEHNRELLNPATTRELTSLVRNLNRLLKSERERYDKYRTTLTDLTHSLKTPLXXLQXXLRSLRSEKMSVSDAEPVMLEQISRISQQIGYYLHRASMRGGTLLSRELHPVAPLLDNLTSALNKVYQRKGVNISLDISPEISFVGEQNDFVEVMGNVLDNACKYCLEFVEISARQTDEHLYIVVEDDGPGIPLSKREVIFDRGQRVDTLRPGQGVGLAVAREITEQYEGKIVAGESMLGGARMEVIFGRQHSAPKDE
# Variants of: B1
# Assay: enrichment ratio after two sorts for PhoP signalling (ratio (wild type AVST 3.29)); higher = more functional
# Settings: with PhoP (E. coli)
row,Variant,enrichment ratio
1,IQMM,≤ 0.25
2,VLMM,≤ 0.25
3,HIMM,≤ 0.25
4,ITMM,17.7
5,GAMM,14.4
6,VAMM,12.8
7,VHMM,≤ 0.25
8,IPMM,≤ 0.25
9,IGWM,≤ 0.25
10,IGMM,18.5
11,IGGM,≤ 0.25
12,TAMM,2.2
13,MRMA,≤ 0.25
14,HQRH,≤ 0.25
15,GEDN,≤ 0.25
16,YNEG,≤ 0.25
17,KEMR,≤ 0.25
18,WIRK,≤ 0.25
19,EEFA,≤ 0.25
20,YYMT,≤ 0.25
21,TQCW,0.964
22,PSYG,≤ 0.25
23,EPIL,≤ 0.25
24,ISMM,5.78
25,LLMM,≤ 0.25

row,Variant,enrichment ratio
1,KAMM,≤ 0.25
2,IAMM,13.5
3,LTMM,2.28
4,LAMM,14.3
5,MTSV,0.634
6,MDSV,≤ 0.25
7,MKSV,≤ 0.25
8,AESV,14.8
9,ARSV,≤ 0.25
10,AHSV,≤ 0.25
11,QRSV,≤ 0.25
12,NESV,≤ 0.25
13,MESV,24.5
14,TESV,26.1
15,IESV,≤ 0.25
16,QESV,29.9
17,QPSV,≤ 0.25
18,IVVM,≤ 0.25
19,GAFT,≤ 0.25
20,TQPA,≤ 0.25
21,WQTI,≤ 0.25
22,MSAY,7.95
23,NSEQ,≤ 0.25
24,TQME,17.2
25,IQME,≤ 0.25

row,Variant,enrichment ratio
1,FQMY,≤ 0.25
2,NQMY,≤ 0.25
3,WQME,≤ 0.25
4,TQMY,12.5
5,KHFI,≤ 0.25
6,MHHY,≤ 0.25
7,RLFV,≤ 0.25
8,ALVF,0.451
9,ATVF,16.1
10,ACHF,≤ 0.25
11,AWVF,≤ 0.25
12,YTVF,0.29
13,ACVF,11.9
14,LWTN,≤ 0.25
15,FKQC,≤ 0.25
16,IVWE,≤ 0.25
17,GEIY,23
18,GGIY,2.45
19,GEFC,≤ 0.25
20,GNIS,5.86
21,GNIY,≤ 0.25
22,GERC,≤ 0.25
23,GEIS,20.8
24,GEIC,45.3
25,GEIV,8.51

row,Variant,enrichment ratio
1,IKLA,≤ 0.25
2,LNNT,≤ 0.25
3,FNGW,≤ 0.25
4,YVPF,≤ 0.25
5,LTCT,≤ 0.25
6,FKRE,≤ 0.25
7,TTCA,9.39
8,LPWS,≤ 0.25
9,GDTH,≤ 0.25
10,LVNA,≤ 0.25
11,HQNP,≤ 0.25
12,AKAT,3.68
13,ANKK,≤ 0.25
14,AQMI,≤ 0.25
15,TKMT,6.64
16,NQMT,≤ 0.25
17,AIAT,19.3
18,MEMT,≤ 0.25
19,AQMT,23.8
20,KKAT,≤ 0.25
21,AKMT,52.1
22,ANKA,≤ 0.25
23,ANMT,12.2
